Assay results: article PMC5540273 (PLoS ONE, 2017)

Legend:
Conditions in all cases: concentration: 1 μM, replicates: in singlicate; n = 1
FGFR1 = test system: FGFR1
FGFR2 = test system: FGFR2
FGFR3 = test system: FGFR3
FGFR4 = test system: FGFR4
FGR = test system: FGR
FLT1 = test system: FLT1
FLT3-autoinhibited = test system: FLT3-autoinhibited
FLT3 = test system: FLT3
FLT4 = test system: FLT4
FRK = test system: FRK
FYN = test system: FYN
GAK = test system: GAK
GCN2(Kin.Dom.2,S808G) = test system: T1, GCN2(Kin.Dom.2,S808G)
T1 construct: gene EIF2AK4

GRK1 = test system: GRK1
GRK2 = test system: T2, GRK2
T2 construct: gene ADRBK1

GRK3 = test system: T3, GRK3
T3 construct: gene ADRBK2

GRK4 = test system: GRK4
GRK7 = test system: GRK7
GSK3A = test system: GSK3A
GSK3B = test system: GSK3B
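Note: KINOMEscan kinase panel screen.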

SMILES	%Inh (FGFR1) [%]	%Inh (FGFR2) [%]	%Inh (FGFR3) [%]	%Inh (FGFR4) [%]	%Inh (FGR) [%]	%Inh (FLT1) [%]	%Inh (FLT3-autoinhibited) [%]	%Inh (FLT3) [%]	%Inh (FLT4) [%]	%Inh (FRK) [%]	%Inh (FYN) [%]	%Inh (GAK) [%]	%Inh (GCN2(Kin.Dom.2,S808G)) [%]	%Inh (GRK1) [%]	%Inh (GRK2) [%]	%Inh (GRK3) [%]	%Inh (GRK4) [%]	%Inh (GRK7) [%]	%Inh (GSK3A) [%]	%Inh (GSK3B) [%]
O=C(Nc1cccc(-c2nn3ccccc3c2-c2ccnc(Nc3cccc(F)c3)n2)c1)c1c(F)ccc(F)c1Cl [GSK357952]	14	0	19	0	97.1	89	15	51	38	76	66	14	1	5	0	0	5	0	0	6
COc1cc(Nc2ncc3c(C)nc(-c4cc5ccccc5[nH]4)n3n2)cc(OC)c1OC [GW869516]	35	21	30	15	40	23	75	96.3	1	39	30	34	88	0	0	0	19	0	0	0
CCCCc1nn2ncccc2c1-c1ccnc(Nc2ccc(N3CCN(C)CC3)cc2)n1 [GW684941]	97.9	96.9	89	68	91.9	98	93.3	99.5	95.6	95	58	91.7	93	0	0	62	16	0	7	5
Cc1ccc(C(=O)N2CC[C@@H](O)C2)cc1-n1c(C)cc(OCc2ccc(F)cc2F)c(Br)c1=O	80	66	21	0	0	46	0	14	0	14	21	0	0	16	0	0	0	0	0	0
Nc1ncc(-c2cccnc2)c2scc(-c3ccc4c(c3)CCN4C(=O)Cc3ccccc3)c12 [GSK683281]	31	10	7	12	25	47	5	83	35	6	32	23	75	0	0	0	22	0	24	29
Cl.c1ccc(-c2ccc3c(Nc4ccc5[nH]ccc5c4)ccnc3c2)nc1 [GW440138]	63	63	58	29	53	98.1	0	0	92.9	17	46	64	0	0	0	50	0	0	26	0
Cl.c1ccc(-c2ccc3c(Nc4ccc5[nH]ncc5c4)ccnc3c2)nc1 [GW440137]	14	0	11	0	30	62	2	0	39	0	50	68	0	0	0	22	0	0	16	17
Cc1ccc(F)c(C(=O)Nc2cccc(-c3nn4ccccc4c3-c3ccnc(Nc4cccc(F)c4)n3)c2)c1F [GSK361061]	19	0	21	11	91.4	94.5	0	78	82	86	58	52	11	0	0	0	25	0	12	21
CN(C)Cc1ccc(-c2ccc3c(Nc4ccc(Oc5ccccn5)cc4)ccnc3c2)o1 [GW567148]	0	12	5	0	81	32	53	95.5	21	25	71	82	0	0	0	0	0	10	0	6
CCc1ccc(-c2ccc3c(c2)-c2c(cnn2C)S(=O)(=O)N3C)cc1	3	0	0	0	0	0	9	0	0	0	3	8	16	11	0	0	16	0	0	13
COc1cccc(C(=O)Nc2cccc(Oc3ccc4nc(NC(=O)C5CC5)cn4n3)c2)c1	22	88	41	48	98	99.9	24	89	100	94.9	84	33	22	17	0	0	0	0	8	10
COc1ccc(Nc2nccc(N3CCC(NC(=O)Nc4cccc(OC)c4)C3)n2)cc1 (stereo not shown) [GSK1379742]	5	7	5	0	17	36	20	35	0	8	0	23	6	0	0	22	0	0	13	2
CCn1c(-c2nonc2N)nc2c(C#CC(C)(C)O)nc(OC[C@H](N)c3ccccc3)cc21 [GSK943949]	11	4	0	0	0	1	0	3	20	0	0	0	19	14	11	0	3	30	66	59
CN(c1ccc(NC(=O)Nc2cc(C(F)(F)F)ccc2F)cc1)c1ccnc(Nc2ccc(S(N)(=O)=O)cc2)n1 [GW809893]	76	70	22	14	94.7	98.3	82	98.6	99.8	99	83	0	0	17	13	0	25	6	68	12
COc1ccc(-c2coc3ccc(-c4nnc(SCc5ccc(OC)c(C(F)(F)F)c5)o4)cc23)cc1	0	17	17	2	0	0	19	10	13	0	3	10	0	19	0	0	0	21	25	4
Cc1ccc(C)c(NC(=O)NC2CCN(c3ccnc(Nc4ccc(F)cc4)n3)C2)c1 (stereo not shown) [GSK1379720]	0	14	2	5	24	9	0	0	0	14	27	0	0	0	0	60	7	0	0	0
CN(C)S(=O)(=O)c1cc(-c2ccc3nccc(-c4cccc(S(N)(=O)=O)c4)c3c2)cnc1N [GSK1669921]	0	22	26	13	22	25	19	1	1	7	28	28	0	5	0	0	12	8	0	3
O=C(Nc1cccc(-c2nn3ncccc3c2-c2ccnc(Nc3ccccc3)n2)c1)c1c(F)cccc1F [GSK198271]	0	7	3	14	97.2	98.4	0	72	77	89	85	31	33	0	0	0	1	0	16	14
c1ccc(-c2n[nH]cc2Nc2ccnc3ccccc23)nc1 [GW694077]	0	0	0	0	10	26	8	12	11	0	36	100	0	7	0	33	81	0	0	7
Oc1cc(Nc2ccnc3cc(I)ccc23)ccc1F [GW552771]	23	0	13	0	84	44	0	0	45	72	62	85	8	0	0	65	10	0	17	0
